# Dicer processing = human Dicer pre-microRNA cleavage inhibition; z-score at 25 µM; cat-ELCCA pre-miR-21 Dicer processing, chemiluminescence; active compounds read high; Q9UPY3; 47,000 tested, 6% active; AID 1347074; in the data active = z-score above about 3, passing the limit was not always enough;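 note: plate controls were vehicle for no effect and no enzyme for full effect; higher signal means more uncleaved substrate so more Dicer inhibition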
# Active calls of the source: *. Shown is part of a subset that was picked to be rich in hits.
SMILES,Dicer processing
Cc1nc2ccc(Br)cc2c(=O)n1-c1ccccc1N1CCOCC1,-0.1
CN(C)CCNc1nc2c(c(=O)n(C)c(=O)n2C)n1Cc1ccccc1Cl,1.16
CCOC(CN(C(=O)c1ccc(C(F)(F)F)cc1)c1ccc(F)cc1)OCC,-1.06
CCOC(=O)c1sc(SC)c(C#N)c1N,-0.89
Clc1ccccc1N/N=C/Cc1nnnn1-c1ccccc1,0.48
Cc1nn2c3c(cnc2c1-c1ccc(F)cc1)C(=O)CC(c1ccc(F)cc1)C3 (configuration not stated),0.07
O=C(C1=NNCC1c1ccccc1)c1ccc2ccccc2c1 (configuration not stated),4.34*
CCn1c2ccccc2c2nnc(SCC(=O)Nc3nc4ccccc4s3)nc21,0.35
C/C(=N\NC(N)=S)c1ccc(C)nc1,0.3
CCCCOc1ccc(N2C(=O)C3C4c5ccccc5C(CO)(c5ccccc54)C3C2=O)cc1 (configuration not stated),3.34*
CSc1ccc(C(F)(F)F)cc1[N+](=O)[O-],0.8
Cc1cc(C)c2nc(Nc3nc4ccccc4c(=O)[nH]3)nc(C)c2c1,2.99
Cn1c(=O)c2c(nc(CN3CCCCC3)n2CC(=O)C(C)(C)C)n(C)c1=O,1.65
Cc1ccc(S(=O)(=O)N(c2cc(C)nn2C)S(=O)(=O)c2ccc(C)cc2)cc1,-2.3
CS(=O)(=O)c1ccc2nc(NC(=O)Cc3ccc(Br)cc3)sc2c1,5.28*
C/C(=N\O)C(C)(C)Nc1cc(C(F)(F)F)cc(C(F)(F)F)c1,-1.99
CSc1nnc(-c2ccc(C)cc2)o1,0.94
CC1(C)Cc2c(c(-c3ccco3)nc3sc4c(N5CCOCC5)ncnc4c23)CO1,0.13
c1ccc(-c2cc3ccccc3[nH]2)cc1,-0.6
COc1ccc(O)c(C(=O)CC(=O)c2ccc(F)cc2)c1,-0.32
Cc1ccc(C)c(NS(=O)(=O)c2ccc3c4c(cccc24)C(=O)S3)c1,3.73*
Cc1cc(NC(=O)CC2(CC(=O)O)CCCC2)n(C)n1,3.42*
COc1ccc(/C=C2/NC(=O)CN(C(C)=O)C2=O)cc1,1.98
CCOC(=O)c1c(S(=O)(=O)Nc2ccc(Cl)cc2)c(-c2ccccc2)n(-c2ccccc2)c1C,-0.32
COc1ccc(-c2noc(C3CCCCC3)n2)cc1,2.9
SMILES,Dicer processing
Cc1ccc2oc(-c3ccccc3F)c(O)c(=O)c2c1,1.85
Oc1ccccc1C1N(Cc2ccccc2)CCN1Cc1ccccc1,-0.47
Cl,-0.57
COc1cc(C2Nc3cc(C)c(C)cc3NC3=C2C(=O)CC(C)(C)C3)c(OC)cc1Br (configuration not stated),0.23
Cc1cc(NC(=O)CCCC(=O)O)n(C)n1,0.7
COc1cccc(C=Nc2cc(N=Cc3cccc(OC)c3O)cc(C(F)(F)F)c2)c1O,0.22
CCCCNC(=O)N/N=C(/N)c1ccccn1,-0.54
CSc1nnc2c(n1)OC(c1ccc(O)c(O)c1)Nc1ccccc1-2 (configuration not stated),4.4*
COc1cccc(C2Nc3ccccc3C(=O)N2NS(=O)(=O)c2ccc(C)cc2)c1O (configuration not stated),-0.09
CCOC(=O)c1cc(C)nc(N2CCCCC2)c1C#N,0.2
COC(=O)c1cnn2c(C(F)F)cc(-c3ccc(C)cc3)nc12,-1.49
Cc1csc2c(=O)n(CCSc3ccc(Cl)cc3)c(=O)[nH]c12,3.08*
Cc1onc(-c2c(Cl)cccc2Cl)c1C(=O)NNC(=O)CO/N=C/c1ccc(Cl)cc1Cl,-0.53
CC1CN(C(=O)NCCSCc2cccc(C(F)(F)F)c2)CC(C)O1 (configuration not stated),1.34
CCCn1c(Cl)nc2c1c(=O)n(C)c(=O)n2C,-2.48
FC(F)(F)COc1cc(-c2n[nH]c(=S)n2Cc2ccco2)cc(OCC(F)(F)F)n1,0.75
O=C1/C(=C\c2ccccc2)SC(=S)N1c1cccc(Br)c1,3.98*
CN(C)/C=C/C=C/C=C/C(=O)c1ccc(Br)cc1,4.53*
Cc1ccc(C)c(NS(=O)(=O)c2ccc3c4c(cccc24)C(=O)N3)c1,2.56
Cc1ccc(-c2nc(C)c(C)c(=O)[nH]2)cc1Cl,5.86
CN(C1CCCCC1)S(=O)(=O)c1cccs1,0.15
